Experimental data: PubChem BioAssay
Potency and affinity values are given separately. Results filed as inconclusive are left out. Active and inactive are the calls of the source. Unless noted, how the calls were made is not given here.

What was measured:
[1] = RMG-1 ovarian cancer cell viability loss – cherry-pick, dose response (AID 687029;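 active means signal drop whose fitted half-maximal concentration is at most twice the top valid dose, in every test run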;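 further: cells exposed to compound for 96 hours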)
[2] = CMV-driven luciferase expression suppression in HEK293 – cell-based, luminescence, dry powder, counter-screen for Pax8 inhibitor project, dose response (AID 743020;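 active means signal-lowering compounds whose fitted half-maximal concentration is at or below twice the top tested dose in every run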;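 further: HEK293 cells stably expressing the CMV luciferase reporter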)
[3] = general cell-killing toxicity readout – plate reader, dry powder samples, cytotoxicity control for PAX8 inhibitor project, dose response (AID 743021)
[4] = IGROV1 cell killing – plate reader, dry powder samples, PAX8 inhibitor project, dose response (AID 743043);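 further: more negative means fewer viable cells or more cytotoxicity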
[5] = OVCAR-3 cell viability loss – plate reader, dry powder samples, PAX8 inhibitor project, dose response (AID 743044); settings: max activity: at 35 µM, hits give low values unless noted
[6] = toxicity toward immortalized ovarian surface epithelium – cell-based, plate reader, dry powder samples, cytotoxicity control for PAX8 inhibitor project, dose response (AID 743045);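 further: 0% = neutral control median and -100% = positive control median; more negative values mean more cell killing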
[7] = A2780 cell killing – plate reader, dry powder samples, cytotoxicity control, dose response (AID 743046);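 further: 0% = neutral control wells and -100% = cytotoxic reference compound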
[8] = OVCAR8 cell viability loss – plate reader, dry powder samples, PAX8 project, dose response (AID 743197)

Measured: max activity

CC(/C=C1\SC(=O)N(CC(=O)Nc2ccc(O)cc2)C1=O)=C\c1ccccc1
inactive: [1] | [2] | [3]

CCOC(=O)C1=CN(Cc2cccc(-c3cccnc3)c2)S(=O)(=O)N(C)C1C (stereo not drawn)
inactive: [1] | [2] | [3]

O[C@@H]1[C@@H](O)C=C2CCN3Cc4cc5c(cc4[C@H]1C23)OCO5 (stereo partly drawn)
inactive: [1] | [2] | [3]

C=C1CC(COc2ccc3c(C)c(Cl)c(=O)oc3c2)(c2ccccc2)OC1=O (stereo not drawn)
inactive: [1] | [2] | [3]

O=C1[C@@H]2Cc3c([nH]c4ccccc34)C(c3cccc(Br)c3)N2C(=O)CN1C1CCN(Cc2ccccc2)CC1 (stereo partly drawn)
inactive: [1] | [2] | [3]

C=CC[C@@H](CC(=O)N[C@H](CO)Cc1ccccc1)C(=O)N[C@H](COC(=O)[C@@H](CC=C)Cc1ccc(F)cc1)Cc1c[nH]c2ccccc12
inactive: [1] | [2] | [3]

N#Cc1ccc(-c2ccc([C@@H]3[C@@H]4CN(S(=O)(=O)c5ccc(-c6ccccc6)cc5)C[C@H]3N4)cc2)cc1
inactive: [1] | [2] | [3]

Oc1[nH]c2ccc(Br)cc2c1N=NC(=S)N1CCOCC1
inactive: [1] | [2] | [3]

CSc1ccc(COC(=O)c2cc([N+](=O)[O-])ccc2N2CCOCC2)cc1
inactive: [1] | [2] | [3]

CCSc1nsc(NC(=O)Nc2cccc(F)c2)n1
inactive: [1] | [2] | [3]

CCCCCCN(C(=O)CCCN1C(=O)NC(c2ccc(-c3ccccc3)cc2)C(C(=O)OCc2ccccc2)=C1C)C(C)C(=O)NCCCC (stereo not drawn)
inactive: [1] | [2] | [3]

CN1CC(=O)N2C(c3ccc(Cl)cc3)c3[nH]c4ccccc4c3C[C@H]2C1=O (stereo partly drawn)
inactive: [1] | [2] | [3]

CSc1nc(-c2ccccc2)nc(C(Cl)Cl)n1
inactive: [1] | [2] | [3]

S=C1SCN(Cc2cccnc2)CN1Cc1cccnc1
inactive: [1] | [2] | [3]

COc1cc(C(=O)NCC(c2cccs2)N2CCOCC2)ccc1OCc1ccc(Cl)cc1 (stereo not drawn)
inactive: [1] | [2] | [3]

COc1cc(NC(=O)c2ccc([N+](=O)[O-])o2)ccc1NC(=O)c1ccco1
inactive: [1] | [2] | [3]

CCN(CC)S(=O)(=O)c1cc(OC)ccc1N=Nc1ccc(O)c2ncccc12
inactive: [1] | [2] | [3]

CC1=CC(=O)C(C(C)C)=C/C1=N/OS(=O)(=O)c1ccccc1
inactive: [1] | [2] | [3]

O=S(=O)(Nc1cccc(-c2cn3cccnc3n2)c1)c1ccc(Cl)cc1
inactive: [1] | [2] | [3]

CCCCCc1cc(=O)oc2c(C(CCN3CCCCC3)c3ccc4c(c3)OCO4)c(OC)cc(OC)c12 (stereo not drawn)
inactive: [1] | [2] | [3]

CC(C1CC1)N(Cc1ccccc1)C(=S)Nc1cccc(C(F)(F)F)c1 (stereo not drawn)
inactive: [1] | [2] | [3]

CN=c1scc(-c2cccs2)n1/N=C/c1ccccc1O
inactive: [1] | [2] | [3]

COc1ccc(S(=O)(=O)N(C)C[C@H]2Oc3ccc(NC(=O)Nc4ccc(C(F)(F)F)cc4)cc3C(=O)N([C@H](C)CO)C[C@@H]2C)cc1
inactive: [1] | [2] | [3]

CN1CCN(c2ccc(S(=O)(=O)N3CCCCC3)cc2NC(=O)/C=C/c2ccc(Cl)c([N+](=O)[O-])c2)CC1
inactive: [1] | [2] | [3]

Cn1nnnc1Sc1ncnc2scc(-c3ccc([N+](=O)[O-])cc3)c12
inactive: [1] | [2] | [3]

Cn1nnnc1Sc1ncnc2scc(-c3ccccc3Cl)c12
inactive: [1] | [2] | [3]

Cc1cc(C(=O)Nc2cccc3c2O[C@H](CN(C)Cc2ccc(Oc4ccccc4)cc2)[C@@H](C)CN([C@H](C)CO)C3=O)n(C)n1
inactive: [1] | [2] | [3] | [4] | [5] -26.8% [at 16 µM, hits give low values] | [6] | [7]

O=C(Nc1cccc(Cl)c1)Nc1nnc(CSCCOc2ccc(Cl)cc2)s1
inactive: [1] | [2] | [3] | [4]

C[C@@H]1CCCCO[C@@H](CN(C)Cc2ccc(Cl)c(Cl)c2)[C@H](C)CN([C@H](C)CO)C(=O)c2cc(NC(=O)Nc3ccc(C(F)(F)F)cc3)ccc2O1
inactive: [1] | [2] | [3] | [4] | [5] 52.8% [at 0.26 µM, hits give low values] | [6] | [7] | [8]

O=C1/C(=C/c2ccccc2)SC(=S)N1CC(=O)N1CCCCC1c1cccnc1 (stereo not drawn)
not listed: [8]
inactive: all other assays above

C[C@H]1CN([C@@H](C)CO)C(=O)Cc2cc(NC(=O)C3CC3)ccc2O[C@@H]1CN(C)Cc1ccc(-c2ccccc2)cc1
inactive: [1] | [2] | [3] | [4] | [6]

COc1ccc(S(=O)(=O)Nc2ccc3c(c2)C(=O)N([C@H](C)CO)C[C@@H](C)[C@H](CN(C)C(=O)Nc2ccc(C(F)(F)F)cc2)OCCCC[C@H](C)O3)cc1
inactive: [1] | [2] | [3] | [4] | [5] -37.1% | [6] | [8]

COc1ccc(S(=O)(=O)Nc2ccc3c(c2)CC(=O)N([C@H](C)CO)C[C@H](C)[C@@H](CN(C)Cc2ccc(Cl)c(Cl)c2)O3)cc1
inactive: [1] | [2] | [3] | [4] | [5] 16.2% [at 16 µM, hits give low values] | [6] | [7] | [8]

O=C(NC(Nc1nc2ccc([N+](=O)[O-])cc2s1)(C(F)(F)F)C(F)(F)F)c1cccnc1
inactive: [1] | [2] | [3]

C[C@@H]1CCCCO[C@@H](CN(C)Cc2ccc(C(F)(F)F)cc2)[C@H](C)CN([C@H](C)CO)C(=O)c2cc(NS(=O)(=O)c3cccs3)ccc2O1
inactive: [1] | [2] | [3] | [4] | [5] -15.8% | [6] | [7] | [8]

COc1cccc(S(=O)(=O)N(C)C[C@@H]2OCc3ccccc3-c3c(n(C)c4ccccc34)C(=O)N([C@H](C)CO)C[C@@H]2C)c1
inactive: [1] | [2] | [3] | [4] | [5] -14.8% | [6]

Oc1ccc(C[C@H]2CN([C@@H](Cc3ccc(O)cc3)CN3CCC[C@@H]3CN3C(=S)NC[C@@H]3Cc3ccccc3)C(=S)N2CC2CCCCCC2)cc1
inactive: [1] | [2] | [3]

COc1ccc(C(=O)CN2C(=O)c3ccccc3S2(=O)=O)cc1
inactive: [1] | [2] | [3]

Cc1ccc(S(=O)(=O)Nc2ccc3c(c2)C(=O)N([C@H](C)CO)C[C@@H](C)[C@H](CN(C)Cc2ccc(C(F)(F)F)cc2)OCCCC[C@@H](C)O3)cc1
inactive: [1] | [2] | [3] | [4] | [5] 6.08% [at 0.5 µM, hits give low values] | [6] | [7] | [8]

C[C@H](CO)N1C[C@H](C)[C@@H](CN(C)Cc2ccc(Cl)c(Cl)c2)Oc2ccc(NC(=O)Nc3ccc(F)cc3)cc2CC1=O
inactive: [1] | [2] | [3] | [4] | [5] -44% | [6]

O=S(=O)(c1ccccc1)N1CCCCN2[C@H](CO)[C@H](c3ccc(-c4ccccc4F)cc3)[C@H]2C1
inactive: [1] | [2] | [3] | [4] | [5] -5.95% | [6] | [7]

COc1ccc(S(=O)(=O)Nc2ccc3c(c2)CC(=O)N([C@@H](C)CO)C[C@@H](C)[C@@H](CN(C)Cc2ccc(-c4ccccc4)cc2)O3)cc1
inactive: [1] | [2] | [3] | [4] | [6]

COc1ccc(/C=C2\CN(Cc3ccccc3)C/C(=C\c3ccc(OC)c(O)c3)C2=O)cc1O
inactive: [1] | [2] | [3]

COc1ccc(CN(C)C[C@H]2Oc3ccc(NC(=O)Nc4ccc5c(c4)OCO5)cc3CC(=O)N([C@H](C)CO)C[C@H]2C)cc1
inactive: [1] | [2] | [3] | [4] | [5] -9.48% [at 18 µM, hits give low values] | [6] | [7] | [8]

O=C(Cn1ncc(Cl)c(Cl)c1=O)NC(=O)NC1CCCCC1
inactive: [1] | [2] | [3]

COc1ccc(S(=O)(=O)Nc2ccc3c(c2)C(=O)N([C@H](C)CO)C[C@H](C)[C@@H](CN(C)Cc2ccc(C(F)(F)F)cc2)OCCCC[C@H](C)O3)cc1
inactive: [1] | [2] | [3] | [4] | [5] -20.9% [at 0.5 µM, hits give low values] | [6] | [7] | [8]

COc1cccc(-c2nc(CS(=O)(=O)CC(=O)NCCCN3CC(C)CC(C)C3)c(C)o2)c1 (stereo not drawn)
inactive: [1] | [2] | [3]
